Measured values published in PubChem BioAssay (Tox21).
Inconclusive results are not listed. Activity calls are given as the source filed them. Calls come from the whole dose curve; as a rule, active = well fitted curve in the direction sought with a large enough effect in the repeat runs; inconclusive = weak or mixed curves; inactive = no such curve, though single readings can be large; an effect the other way counts as inactive or inconclusive.

What was measured:
[1] = qHTS RealTime-Glo MT Cell Viability Assay in HepG2 cells - 24 hour (AID 1224867); note: nearly all actives have a fitted effect of over 50% in size
Method in brief: (§1)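 HepG2 suspension premixed with RealTime-Glo reagents is plated at 600 cells per well and left 5 h at 37 C/5% CO2. Compounds in DMSO then go in, and bioluminescence reflecting viable cell number is recorded over 40 h.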

[2] = qHTS RealTime-Glo MT Cell Viability Assay in HEK293 cells - 32 hour (AID 1224868); note: top concentration of the series differs between compounds; nearly all actives have a fitted effect of over 50% in size
Method in brief: (§2)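 Reads taken at 0, 8, 16, 24, 32 and 40 h from the same wells. HEK293 cells (600/well) carried RealTime-Glo reagents from seeding, with compound added after a 5 h settle at 37 C.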

[3] = A CellTox Green Cytotoxicity Assay to monitor cytotoxicity in HEK293 cells - 0 hour (AID 1224869); note: nearly all actives have a fitted effect of over 50% in size
Method in brief: (§3)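 Fluorescence intensity, read at 0, 8, 16, 24, 32 and 40 h of compound treatment, reflected dye binding to DNA of dead HEK293 cells; compounds (23 nL, DMSO) were added 5 h after plating cells with reagent.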

[4] = qHTS RealTime-Glo MT Cell Viability Assay in HepG2 cells - 40 hour (AID 1224870); note: nearly all actives have a fitted effect of over 50% in size
Method in brief: (§4)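 HepG2 cells (600/well) mixed with RealTime-Glo MT reagent, settled 5 h at 37 C/5% CO2 before compound addition. Nonlytic NanoLuc luminescence from viable-cell prosubstrate reduction read repeatedly during 40 h treatment at 37 C.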

[5] = A CellTox Green Cytotoxicity Assay to monitor cytotoxicity in HEK293 cells - 40 hour (AID 1224871); note: nearly all actives have a fitted effect of over 45% in size
Method in brief: as §3

[6] = qHTS RealTime-Glo MT Cell Viability Assay in HEK293 cells - 16 hour (AID 1224872)
Method in brief: as §2

[7] = qHTS RealTime-Glo MT Cell Viability Assay in HepG2 cells - 8 hour (AID 1224873); note: nearly all actives have a fitted effect of over 55% in size
Method in brief: as §4

[8] = qHTS RealTime-Glo MT Cell Viability Assay in HEK293 cells - 40 hour (AID 1224874); details: RealTime-Glo luminescence, hits give low values; note: nearly all actives have a fitted effect of over 50% in size
Method in brief: (§5)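 Viable HEK293 cells reduce a cell-permeant prosubstrate; the product diffuses out and is consumed by NanoLuc in the medium to give light. Compounds went in after a 5 h incubation and plates were read over the treatment course.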

[9] = A CellTox Green Cytotoxicity Assay to monitor cytotoxicity in HEK293 cells - 24 hour (AID 1224875); note: series mostly up to about 77 µM; nearly all actives have a fitted effect of over 45% in size
Method in brief: as §3

[10] = A CellTox Green Cytotoxicity Assay to monitor cytotoxicity in HepG2 cells - 16 hour (AID 1224876); note: nearly all actives have a fitted effect of over 45% in size
Method in brief: (§6)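 Using 1536-well format, dye-containing HepG2 suspension was seeded, allowed 5 h at 37 C/5% CO2, dosed by pintool with compounds, positive and negative controls, and imaged for fluorescence across 40 h.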

[11] = qHTS RealTime-Glo MT Cell Viability Assay in HepG2 cells - 32 hour (AID 1224877); note: nearly all actives have a fitted effect of over 55% in size
Method in brief: as §1

[12] = A CellTox Green Cytotoxicity Assay to monitor cytotoxicity in HepG2 cells - 24 hour (AID 1224878); note: nearly all actives have a fitted effect of over 45% in size
Method in brief: as §6

[13] = qHTS RealTime-Glo MT Cell Viability Assay in HEK293 cells - 0 hour (AID 1224880)
Method in brief: as §5

[14] = A CellTox Green Cytotoxicity Assay to monitor cytotoxicity in HEK293 cells - 32 hour (AID 1224881); note: nearly all actives have a fitted effect of over 40% in size
Method in brief: as §3

[15] = A CellTox Green Cytotoxicity Assay to monitor cytotoxicity in HepG2 cells - 0 hour (AID 1224882); note: nearly all actives have a fitted effect of over 35% in size
Method in brief: as §6

[16] = A CellTox Green Cytotoxicity Assay to monitor cytotoxicity in HepG2 cells - 32 hour (AID 1224883); note: nearly all actives have a fitted effect of over 50% in size
Method in brief: as §6

[17] = A CellTox Green Cytotoxicity Assay to monitor cytotoxicity in HEK293 cells - 8 hour (AID 1224884); note: nearly all actives have a fitted effect of over 35% in size
Method in brief: as §3

[18] = qHTS RealTime-Glo MT Cell Viability Assay in HepG2 cells - 16 hour (AID 1224885); note: nearly all actives have a fitted effect of over 50% in size
Method in brief: as §1

[19] = qHTS RealTime-Glo MT Cell Viability Assay in HEK293 cells - 24 hour (AID 1224886)
Method in brief: as §2

[20] = A CellTox Green Cytotoxicity Assay to monitor cytotoxicity in HepG2 cells - 40 hour (AID 1224879); note: nearly all actives have a fitted effect of over 40% in size; note: potency is the fitted concentration of half-maximal effect
Method in brief: as §6
% is set by controls: 0 for no effect and ±100 for the full control effect.

C[C@@H]1CC[C@@]2(OC1)O[C@H]1C[C@H]3[C@@H]4CC[C@H]5C[C@@H](O)CC[C@]5(C)[C@H]4CC(=O)[C@]3(C)[C@H]1[C@@H]2C
inactive: activity change, negative = cytotoxicity [1] -0.436% [at 6.97 µM] | activity change, negative = cytotoxic [2] -2.31% [at 6.97 µM] | cytotoxicity [3] -2.97% [at 6.97 µM] | activity change, negative = cytotoxic [4] -0.288% [at 6.97 µM] | cytotoxicity increase [5] -2.28% [at 6.97 µM] | activity change, negative = cytotoxicity [6] -0.344% [at 6.97 µM] | viability change, negative = cytotoxic [7] 1.5% [at 6.97 µM] | max response [8] -0.328% | activity change [9] -2.49% [at 6.97 µM, hits give high values] | cytotoxicity increase [10] -10% [at 6.97 µM] | activity change, negative = cytotoxic [11] 1.67% [at 6.97 µM] | cytotoxicity [12] -7.96% [at 6.97 µM] | activity change, negative = cytotoxicity [13] 0.253% [at 6.97 µM] | cytotoxicity increase [14] -0.706% [at 6.97 µM] | cytotoxicity [15] 2.51% [at 6.97 µM] | cytotoxicity increase [16] -3.63% [at 6.97 µM] | cytotoxicity increase [17] -0.568% [at 6.97 µM] | activity change, negative = cytotoxic [18] 0.914% [at 6.97 µM] | activity change, negative = cytotoxicity [19] -0.905% [at 6.97 µM]

CCCCCCCCOCCC#N
inactive: outcome [1] | outcome [2] | outcome [3] | outcome [4] | Potency [5] | outcome [6] | outcome [7] | max response [8] -1.56% | Potency [9] | Potency [10] | outcome [11] | Potency [13] | Potency [14] | Potency [15] | Potency [17] | outcome [18] | outcome [19]
active: Potency [20] 15.5 µM

C=CCN1CCc2nc(N)sc2CC1
inactive: outcome [1] | outcome [2] | outcome [3] | outcome [4] | Potency [5] | outcome [6] | outcome [7] | max response [8] 7.02% | Potency [9] | outcome [11] | Potency [20] | Potency [13] | Potency [14] | Potency [15] | Potency [16] | Potency [17] | outcome [18] | outcome [19]

CCCc1ncc(C(=O)O)s1
inactive: outcome [1] | outcome [2] | outcome [3] | outcome [4] | Potency [5] | outcome [6] | outcome [7] | max response [8] 0.25% | Potency [9] | outcome [11] | Potency [12] | Potency [20] | Potency [13] | Potency [14] | Potency [15] | Potency [16] | Potency [17] | outcome [18] | outcome [19]

CCCCN(CCCC)CCCCCCN(CCCC)CCCC
inactive: outcome [1] | outcome [2] | outcome [3] | outcome [4] | Potency [5] | outcome [6] | outcome [7] | max response [8] -10.4% | Potency [9] | Potency [10] | outcome [11] | Potency [20] | Potency [13] | Potency [14] | Potency [15] | Potency [16] | Potency [17] | outcome [18] | outcome [19]

CC1(C)S[C@@H]2[C@H](NC(=O)Cc3ccccc3)C(=O)N2[C@H]1C(=O)O (tested in a mixture with another compound)
inactive: outcome [1] | outcome [2] | outcome [3] | outcome [4] | Potency [5] | outcome [6] | outcome [7] | max response [8] -2.11% | Potency [9] | outcome [11] | Potency [20] | Potency [14] | Potency [15] | Potency [16] | Potency [17] | outcome [18] | outcome [19]

OCCC(F)(F)C(F)(F)C(F)(F)C(F)(F)C(F)(F)C(F)(F)F
inactive: outcome [1] | outcome [2] | outcome [3] | outcome [4] | Potency [5] | outcome [6] | outcome [7] | max response [8] -4.06% | Potency [9] | outcome [11] | Potency [12] | Potency [20] | Potency [13] | Potency [14] | Potency [15] | Potency [16] | Potency [17] | outcome [18] | outcome [19]

Cc1cc(C)c(N)c(Cl)c1
inactive: outcome [1] | outcome [2] | outcome [3] | outcome [4] | Potency [5] | outcome [6] | outcome [7] | max response [8] 2.65% | Potency [9] | Potency [10] | outcome [11] | Potency [20] | Potency [13] | Potency [15] | Potency [16] | Potency [17] | outcome [18] | outcome [19]

Cc1ccc(O)c([N+](=O)[O-])c1
inactive: outcome [1] | outcome [2] | outcome [3] | outcome [4] | Potency [5] | outcome [6] | outcome [7] | max response [8] -15.2% | Potency [9] | Potency [10] | outcome [11] | Potency [20] | Potency [13] | Potency [14] | Potency [15] | Potency [16] | Potency [17] | outcome [18] | outcome [19]

CCOc1ccccc1OCCN[C@H](C)Cc1ccc(OC)c(S(N)(=O)=O)c1
inactive: outcome [1] | outcome [2] | outcome [3] | outcome [4] | Potency [5] | outcome [6] | outcome [7] | max response [8] -2.4% | Potency [9] | outcome [11] | Potency [12] | Potency [20] | Potency [13] | Potency [14] | Potency [15] | Potency [16] | Potency [17] | outcome [18] | outcome [19]

COc1cc(S(N)(=O)=O)cc(C(=O)O)c1OC
inactive: outcome [1] | outcome [2] | outcome [3] | outcome [4] | Potency [5] | outcome [6] | outcome [7] | max response [8] 0.543% | Potency [9] | Potency [10] | outcome [11] | Potency [20] | Potency [13] | Potency [14] | Potency [15] | Potency [16] | Potency [17] | outcome [18] | outcome [19]

CCCCCCCCCCCCCC(=O)OCC
inactive: outcome [1] | outcome [2] | outcome [3] | outcome [4] | Potency [5] | outcome [6] | outcome [7] | max response [8] -1.33% | Potency [9] | outcome [11] | Potency [12] | Potency [20] | Potency [13] | Potency [14] | Potency [15] | Potency [16] | Potency [17] | outcome [18] | outcome [19]

CCC(C)(C)C
inactive: outcome [1] | outcome [2] | outcome [3] | outcome [4] | Potency [5] | outcome [6] | outcome [7] | max response [8] 2.63% | Potency [9] | Potency [10] | outcome [11] | Potency [12] | Potency [13] | Potency [14] | Potency [15] | Potency [16] | Potency [17] | outcome [18] | outcome [19]

CCN1CCN(C(=O)N[C@@H](C(=O)N[C@@H]2C(=O)N3[C@@H]2SC(C)(C)[C@H]3C(=O)O)c2ccccc2)C(=O)C1=O
inactive: outcome [1] | outcome [2] | outcome [3] | outcome [4] | Potency [5] | outcome [6] | outcome [7] | max response [8] 1.08% | Potency [9] | Potency [10] | outcome [11] | Potency [12] | Potency [13] | Potency [15] | Potency [16] | Potency [17] | outcome [18] | outcome [19]
